{"source": "the supplement of paper PMC5662767", "note": "Counter-ions that a name gives are not always drawn.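 Further: flow cytometry read-out as median GFP intensity of gated cells, compounds added 30 min before Hh-conditioned or mock medium, mock-treated cells serving as unstimulated baseline.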", "data": [{"system": "Drosophila S2 cl14 SmoIP sensor cells", "experiment": "normalized SmoIP GFP fluorescence (untreated unstimulated = 0%, untreated Hh-stimulated = 100%); higher = more Smo activation sensor fluorescence", "conditions": "stimulation: Hh conditioned medium (+Hh); compound concentration: 2 uM; 24 h", "units": {"normalized SmoIP GFP fluorescence": "%"}, "values": [{"molecule": "Cc1cc(Cl)ccc1OCCCC(=O)NO", "note": "[Droxinostat]", "normalized SmoIP GFP fluorescence": 95.2}, {"molecule": "CNC(=O)CN1CCC(Oc2cc3c(Nc4cccc(Cl)c4F)ncnc3cc2OC)CC1", "normalized SmoIP GFP fluorescence": 112}, {"molecule": "Cc1ccccc1C(=O)Nc1ccc(C(=O)N2CCCC(N(C)C)c3ccccc32)cc1", "note": "(stereo unspecified) [mozavaptan]", "normalized SmoIP GFP fluorescence": 105}, {"molecule": "CN(C)c1ccc(-c2nc3ncc(Cl)c(N4CCN(CC(=O)Nc5nccs5)CC4)c3[nH]2)cc1", "normalized SmoIP GFP fluorescence": 125}, {"molecule": "CCCCOc1c(C(=O)c2c(F)cc(C)cc2F)c[nH]c2nncc1-2", "normalized SmoIP GFP fluorescence": 138}, {"molecule": "Cc1nnc(C(=O)NC(C)(C)c2nc(C(=O)NCc3ccc(F)cc3)c(O)c(=O)n2C)o1", "note": "[Raltegravir-(MK-0518)]", "normalized SmoIP GFP fluorescence": 111}, {"molecule": "O=C(Nc1cccnc1)N1CCC(Cc2cccc(Oc3ccc(C(F)(F)F)cn3)c2)CC1", "normalized SmoIP GFP fluorescence": 116}, {"molecule": "COC(=O)[C@H](c1ccccc1Cl)N1CCc2sccc2C1", "note": "[Clopidogrel-bisulfate]", "normalized SmoIP GFP fluorescence": 113}, {"molecule": "O=c1ncccn1[C@@H]1O[C@H](CO)[C@@H](O)[C@H]1O", "note": "[zebularine]", "normalized SmoIP GFP fluorescence": 108}, {"molecule": "O=C(c1ccc(Nc2nccc(-c3cc4ccccc4s3)n2)cc1)N1CCC(N2CCCC2)CC1", "normalized SmoIP GFP fluorescence": 106}, {"molecule": "CC(C)(O)CC(=O)NCCn1ccc2ncnc(Nc3ccc(Oc4cccc(C(F)(F)F)c4)c(Cl)c3)c21", "normalized SmoIP GFP fluorescence": 116}, {"molecule": "FC(F)(F)c1ccc(/C=C/c2nc(COc3ccc(CCCCn4ccnn4)cc3)co2)cc1", "note": "[Mubritinib-TAK-165]", "normalized SmoIP GFP fluorescence": 149}, {"molecule": "CCOC(=O)[C@H](CCc1ccccc1)N[C@@H](C)C(=O)N1Cc2cc(OC)c(OC)cc2C[C@H]1C(=O)O", "note": "[moexipril-hydrochloride]", "normalized SmoIP GFP fluorescence": 126}, {"molecule": "CN(C)CC[C@H](CSc1ccccc1)Nc1ccc(S(=O)(=O)NC(=O)c2ccc(N3CCN(Cc4ccccc4-c4ccc(Cl)cc4)CC3)cc2)cc1[N+](=O)[O-]", "normalized SmoIP GFP fluorescence": 109}, {"molecule": "O=C(O)Cc1ccccc1Nc1c(Cl)cccc1Cl", "note": "[Diclofenac-sodium]", "normalized SmoIP GFP fluorescence": 110}, {"molecule": "Cc1ccc(N(CC2=NCCN2)c2cccc(O)c2)cc1", "note": "[phentolamine-mesilate]", "normalized SmoIP GFP fluorescence": 128}, {"molecule": "CNS(=O)(=O)Cc1ccc2[nH]cc(CCN(C)C)c2c1", "note": "[Sumatriptan-succinate]", "normalized SmoIP GFP fluorescence": 99.3}, {"molecule": "O=P(O)(O)C(O)(Cn1ccnc1)P(=O)(O)O", "note": "[Zoledronic-Acid]", "normalized SmoIP GFP fluorescence": 98.3}, {"molecule": "CC(C)OC(=O)OCOP(=O)(CO[C@H](C)Cn1cnc2c(N)ncnc21)OCOC(=O)OC(C)C", "note": "[Tenofovir-Disoproxil-Fumarate]", "normalized SmoIP GFP fluorescence": 91.2}, {"molecule": "O=C(O)CC[C@H]1CC[C@@](c2cc(F)ccc2F)(S(=O)(=O)c2ccc(Cl)cc2)CC1", "normalized SmoIP GFP fluorescence": 114}, {"molecule": "COc1c(C)cnc(Cn2cnc3c(Cl)nc(N)nc32)c1C", "normalized SmoIP GFP fluorescence": 121}, {"molecule": "CC[C@@]1(O)C(=O)OCc2c1cc1n(c2=O)Cc2cc3c(CN(C)C)c(O)ccc3nc2-1", "note": "[Topotecan-Hydrochloride]", "normalized SmoIP GFP fluorescence": 110}, {"molecule": "O[C@H](CNC[C@@H](O)[C@H]1CCc2cc(F)ccc2O1)[C@@H]1CCc2cc(F)ccc2O1", "note": "[Nebivolol(Bystolic)]", "normalized SmoIP GFP fluorescence": 109}, {"molecule": "O=C(O)CCCN1CCC(O[C@@H](c2ccc(Cl)cc2)c2ccccn2)CC1", "note": "[bepotastine-besilate]", "normalized SmoIP GFP fluorescence": 103}, {"molecule": "CC(C)NC[C@@H](C(=O)N1CCN(c2ncnc3c2[C@H](C)C[C@H]3O)CC1)c1ccc(Cl)cc1", "normalized SmoIP GFP fluorescence": 103}, {"molecule": "O=C(CSc1nc2c(c(=O)n1-c1ccccc1)SCC2)Nc1ccc(-c2ccccc2)cn1", "normalized SmoIP GFP fluorescence": 110}, {"molecule": "CNC(=O)[C@H](Cc1ccccc1)NC(=O)[C@H](CC(C)C)[C@H](CSc1cccs1)C(=O)NO", "normalized SmoIP GFP fluorescence": 94.8}, {"molecule": "Cc1c(OCC(F)(F)F)ccnc1C[S+]([O-])c1nc2ccccc2[nH]1", "note": "(stereo unspecified) [Lansoprazole]", "normalized SmoIP GFP fluorescence": 104}, {"molecule": "C[C@@H](O[C@H]1OCCN(Cc2n[nH]c(=O)[nH]2)[C@H]1c1ccc(F)cc1)c1cc(C(F)(F)F)cc(C(F)(F)F)c1", "note": "[Aprepitant]", "normalized SmoIP GFP fluorescence": 115}, {"molecule": "Cc1ccc(C(=O)Nc2cccc(C(F)(F)F)c2)cc1Nc1nc(-c2cccnc2)nc2c1cnn2C", "normalized SmoIP GFP fluorescence": 140}, {"molecule": "Nc1cccc(-c2cc3c(Oc4cccc(O)c4)ncnc3[nH]2)c1", "normalized SmoIP GFP fluorescence": 96.5}, {"molecule": "Cn1cc(/C=C2\\C(=O)Nc3cccnc32)c2ccccc21", "normalized SmoIP GFP fluorescence": 158}, {"molecule": "C[C@]1(c2nc3c(C(N)=O)cccc3[nH]2)CCCN1", "normalized SmoIP GFP fluorescence": 117}, {"molecule": "C[C@@H]1CCN(C(=O)CC#N)C[C@@H]1N(C)c1ncnc2[nH]ccc12", "normalized SmoIP GFP fluorescence": 105}, {"molecule": "CN(C)CCC[C@@]1(c2ccc(F)cc2)OCc2cc(C#N)ccc21", "note": "[escitalopram-oxalate]", "normalized SmoIP GFP fluorescence": 107}, {"molecule": "CCCCOc1ccc(CC(=O)NO)cc1", "note": "[bufexamac]", "normalized SmoIP GFP fluorescence": 98.6}, {"molecule": "COc1cc2ncnc(Nc3cccc(Cl)c3)c2cc1OC", "note": "[ag-1478-tyrphostin-ag-1478]", "normalized SmoIP GFP fluorescence": 157}, {"molecule": "N#Cc1ccc(C(c2ccc(C#N)cc2)n2cncn2)cc1", "note": "[Letrozole]", "normalized SmoIP GFP fluorescence": 98.8}]}, {"system": "Drosophila S2 cl14 SmoIP sensor cells", "experiment": "normalized SmoIP GFP fluorescence (untreated unstimulated = 0%, untreated Hh-stimulated = 100%); higher = more Smo activation sensor fluorescence", "conditions": "stimulation: mock conditioned medium (-Hh); compound concentration: 2 uM; 24 h", "units": {"normalized SmoIP GFP fluorescence": "%"}, "values": [{"molecule": "Cc1cc(Cl)ccc1OCCCC(=O)NO", "note": "[Droxinostat]", "normalized SmoIP GFP fluorescence": -5.76}, {"molecule": "CNC(=O)CN1CCC(Oc2cc3c(Nc4cccc(Cl)c4F)ncnc3cc2OC)CC1", "normalized SmoIP GFP fluorescence": -3.72}, {"molecule": "Cc1ccccc1C(=O)Nc1ccc(C(=O)N2CCCC(N(C)C)c3ccccc32)cc1", "note": "(stereo unspecified) [mozavaptan]", "normalized SmoIP GFP fluorescence": -2.08}, {"molecule": "CN(C)c1ccc(-c2nc3ncc(Cl)c(N4CCN(CC(=O)Nc5nccs5)CC4)c3[nH]2)cc1", "normalized SmoIP GFP fluorescence": 6.74}, {"molecule": "CCCCOc1c(C(=O)c2c(F)cc(C)cc2F)c[nH]c2nncc1-2", "normalized SmoIP GFP fluorescence": -11.7}, {"molecule": "Cc1nnc(C(=O)NC(C)(C)c2nc(C(=O)NCc3ccc(F)cc3)c(O)c(=O)n2C)o1", "note": "[Raltegravir-(MK-0518)]", "normalized SmoIP GFP fluorescence": -11.7}, {"molecule": "O=C(Nc1cccnc1)N1CCC(Cc2cccc(Oc3ccc(C(F)(F)F)cn3)c2)CC1", "normalized SmoIP GFP fluorescence": -0.297}, {"molecule": "COC(=O)[C@H](c1ccccc1Cl)N1CCc2sccc2C1", "note": "[Clopidogrel-bisulfate]", "normalized SmoIP GFP fluorescence": 2.97}, {"molecule": "O=c1ncccn1[C@@H]1O[C@H](CO)[C@@H](O)[C@H]1O", "note": "[zebularine]", "normalized SmoIP GFP fluorescence": -3.16}, {"molecule": "O=C(c1ccc(Nc2nccc(-c3cc4ccccc4s3)n2)cc1)N1CCC(N2CCCC2)CC1", "normalized SmoIP GFP fluorescence": 1.1}, {"molecule": "CC(C)(O)CC(=O)NCCn1ccc2ncnc(Nc3ccc(Oc4cccc(C(F)(F)F)c4)c(Cl)c3)c21", "normalized SmoIP GFP fluorescence": 3.66}, {"molecule": "FC(F)(F)c1ccc(/C=C/c2nc(COc3ccc(CCCCn4ccnn4)cc3)co2)cc1", "note": "[Mubritinib-TAK-165]", "normalized SmoIP GFP fluorescence": -0.747}, {"molecule": "CCOC(=O)[C@H](CCc1ccccc1)N[C@@H](C)C(=O)N1Cc2cc(OC)c(OC)cc2C[C@H]1C(=O)O", "note": "[moexipril-hydrochloride]", "normalized SmoIP GFP fluorescence": 3.4}, {"molecule": "CN(C)CC[C@H](CSc1ccccc1)Nc1ccc(S(=O)(=O)NC(=O)c2ccc(N3CCN(Cc4ccccc4-c4ccc(Cl)cc4)CC3)cc2)cc1[N+](=O)[O-]", "normalized SmoIP GFP fluorescence": 2.97}, {"molecule": "O=C(O)Cc1ccccc1Nc1c(Cl)cccc1Cl", "note": "[Diclofenac-sodium]", "normalized SmoIP GFP fluorescence": 4.03}, {"molecule": "Cc1ccc(N(CC2=NCCN2)c2cccc(O)c2)cc1", "note": "[phentolamine-mesilate]", "normalized SmoIP GFP fluorescence": -15.3}, {"molecule": "CNS(=O)(=O)Cc1ccc2[nH]cc(CCN(C)C)c2c1", "note": "[Sumatriptan-succinate]", "normalized SmoIP GFP fluorescence": 1.57}, {"molecule": "O=P(O)(O)C(O)(Cn1ccnc1)P(=O)(O)O", "note": "[Zoledronic-Acid]", "normalized SmoIP GFP fluorescence": -5.54}, {"molecule": "CC(C)OC(=O)OCOP(=O)(CO[C@H](C)Cn1cnc2c(N)ncnc21)OCOC(=O)OC(C)C", "note": "[Tenofovir-Disoproxil-Fumarate]", "normalized SmoIP GFP fluorescence": 2.43}, {"molecule": "O=C(O)CC[C@H]1CC[C@@](c2cc(F)ccc2F)(S(=O)(=O)c2ccc(Cl)cc2)CC1", "normalized SmoIP GFP fluorescence": 2.32}, {"molecule": "COc1c(C)cnc(Cn2cnc3c(Cl)nc(N)nc32)c1C", "normalized SmoIP GFP fluorescence": 34.5}, {"molecule": "CC[C@@]1(O)C(=O)OCc2c1cc1n(c2=O)Cc2cc3c(CN(C)C)c(O)ccc3nc2-1", "note": "[Topotecan-Hydrochloride]", "normalized SmoIP GFP fluorescence": 15.7}, {"molecule": "O[C@H](CNC[C@@H](O)[C@H]1CCc2cc(F)ccc2O1)[C@@H]1CCc2cc(F)ccc2O1", "note": "[Nebivolol(Bystolic)]", "normalized SmoIP GFP fluorescence": 19.8}, {"molecule": "O=C(O)CCCN1CCC(O[C@@H](c2ccc(Cl)cc2)c2ccccn2)CC1", "note": "[bepotastine-besilate]", "normalized SmoIP GFP fluorescence": -2.31}, {"molecule": "CC(C)NC[C@@H](C(=O)N1CCN(c2ncnc3c2[C@H](C)C[C@H]3O)CC1)c1ccc(Cl)cc1", "normalized SmoIP GFP fluorescence": -1.12}, {"molecule": "O=C(CSc1nc2c(c(=O)n1-c1ccccc1)SCC2)Nc1ccc(-c2ccccc2)cn1", "normalized SmoIP GFP fluorescence": -3.16}, {"molecule": "CNC(=O)[C@H](Cc1ccccc1)NC(=O)[C@H](CC(C)C)[C@H](CSc1cccs1)C(=O)NO", "normalized SmoIP GFP fluorescence": -2.48}, {"molecule": "Cc1c(OCC(F)(F)F)ccnc1C[S+]([O-])c1nc2ccccc2[nH]1", "note": "(stereo unspecified) [Lansoprazole]", "normalized SmoIP GFP fluorescence": -1.13}, {"molecule": "C[C@@H](O[C@H]1OCCN(Cc2n[nH]c(=O)[nH]2)[C@H]1c1ccc(F)cc1)c1cc(C(F)(F)F)cc(C(F)(F)F)c1", "note": "[Aprepitant]", "normalized SmoIP GFP fluorescence": -5.98}, {"molecule": "Cc1ccc(C(=O)Nc2cccc(C(F)(F)F)c2)cc1Nc1nc(-c2cccnc2)nc2c1cnn2C", "normalized SmoIP GFP fluorescence": -9.04}, {"molecule": "Nc1cccc(-c2cc3c(Oc4cccc(O)c4)ncnc3[nH]2)c1", "normalized SmoIP GFP fluorescence": 0.812}, {"molecule": "Cn1cc(/C=C2\\C(=O)Nc3cccnc32)c2ccccc21", "normalized SmoIP GFP fluorescence": 60.2}, {"molecule": "C[C@]1(c2nc3c(C(N)=O)cccc3[nH]2)CCCN1", "normalized SmoIP GFP fluorescence": -2.96}, {"molecule": "C[C@@H]1CCN(C(=O)CC#N)C[C@@H]1N(C)c1ncnc2[nH]ccc12", "normalized SmoIP GFP fluorescence": -0.889}, {"molecule": "CN(C)CCC[C@@]1(c2ccc(F)cc2)OCc2cc(C#N)ccc21", "note": "[escitalopram-oxalate]", "normalized SmoIP GFP fluorescence": -1.12}, {"molecule": "CCCCOc1ccc(CC(=O)NO)cc1", "note": "[bufexamac]", "normalized SmoIP GFP fluorescence": -3.05}, {"molecule": "COc1cc2ncnc(Nc3cccc(Cl)c3)c2cc1OC", "note": "[ag-1478-tyrphostin-ag-1478]", "normalized SmoIP GFP fluorescence": -12.9}, {"molecule": "N#Cc1ccc(C(c2ccc(C#N)cc2)n2cncn2)cc1", "note": "[Letrozole]", "normalized SmoIP GFP fluorescence": -1.88}]}]}
